Test results reported in paper PMC4336329 (PLoS ONE, 2015).
About 14,000 (4.5%) of roughly 310,000 compounds showed an effect of 50% or more. Effects have a minus sign here. This is one part of a sample in which strong results are shown more often than they occur.

Target: human ether-à-go-go-related gene (hERG) potassium channel (human, UniProt Q12809)
Experiment: primary screen, population patch clamp on CHO cells stably expressing hERG; higher = less effect of the substance
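Further: peak tail current of the secondary pulse compared with the same well before compound.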

Chain of human ether-à-go-go-related gene (hERG) potassium channel (Q12809 whole entry, looked up): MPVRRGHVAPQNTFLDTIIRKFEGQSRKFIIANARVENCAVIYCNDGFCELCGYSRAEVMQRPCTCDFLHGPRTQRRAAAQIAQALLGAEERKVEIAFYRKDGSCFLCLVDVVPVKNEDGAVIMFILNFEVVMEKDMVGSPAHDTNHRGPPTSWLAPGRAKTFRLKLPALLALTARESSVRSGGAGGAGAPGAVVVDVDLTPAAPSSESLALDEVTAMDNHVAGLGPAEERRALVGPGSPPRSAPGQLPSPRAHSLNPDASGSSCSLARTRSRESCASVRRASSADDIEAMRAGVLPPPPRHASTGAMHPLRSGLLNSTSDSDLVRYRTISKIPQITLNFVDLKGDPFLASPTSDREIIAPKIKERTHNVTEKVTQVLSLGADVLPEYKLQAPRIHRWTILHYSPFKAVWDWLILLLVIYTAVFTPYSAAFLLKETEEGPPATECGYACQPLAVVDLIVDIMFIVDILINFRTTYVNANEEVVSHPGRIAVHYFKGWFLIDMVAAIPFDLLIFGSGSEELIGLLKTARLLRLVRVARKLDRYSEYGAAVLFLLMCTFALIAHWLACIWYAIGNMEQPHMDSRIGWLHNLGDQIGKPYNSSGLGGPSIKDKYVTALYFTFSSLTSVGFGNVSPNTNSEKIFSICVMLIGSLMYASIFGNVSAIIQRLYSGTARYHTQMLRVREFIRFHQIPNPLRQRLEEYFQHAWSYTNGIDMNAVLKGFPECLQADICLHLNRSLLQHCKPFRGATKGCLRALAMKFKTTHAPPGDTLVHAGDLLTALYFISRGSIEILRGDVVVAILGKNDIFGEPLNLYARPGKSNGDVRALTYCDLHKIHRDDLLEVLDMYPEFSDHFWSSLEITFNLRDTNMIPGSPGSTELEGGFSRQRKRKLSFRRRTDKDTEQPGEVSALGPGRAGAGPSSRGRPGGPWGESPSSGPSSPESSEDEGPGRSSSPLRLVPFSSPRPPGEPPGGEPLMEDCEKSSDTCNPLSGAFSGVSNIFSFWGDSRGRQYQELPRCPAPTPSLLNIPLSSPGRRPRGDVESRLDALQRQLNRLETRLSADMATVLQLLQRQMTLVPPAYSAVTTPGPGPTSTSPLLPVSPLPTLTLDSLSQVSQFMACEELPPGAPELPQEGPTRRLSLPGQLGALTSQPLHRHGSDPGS

Structure (SMILES) | hERG current change (%, negative = inhibition) at 10uM [%]
Cc1ccc(CN(C)C(=O)c2ccc3c(c2)NC(=O)CS3)o1 | -17.2
CSc1ccc(CN2CCN(c3ccccc3C)CC2)cc1.O=C(O)C(=O)O | -54.5
O=S(=O)(c1cccc(C(F)(F)F)c1)N(CCCN1CCOCC1)Cc1cccs1 | -74.9
Cc1ccc(CC2C(=O)N(c3cc(Cl)ccn3)C(=O)C2C)cc1 (stereo not shown) | -9.63
O=C(Nc1cccnc1)c1ccc(Cl)c(Cl)c1 | 10.3
C=CCO/N=C/C1C(=O)CC(C)(C)CC1=O | 10.9
COc1ccc(S(=O)(=O)N2CCCC2=O)cc1N(C)S(C)(=O)=O | 13.8
CNC(=S)Nc1cc(C(=O)N2CCCC2)ccc1N1CCCC1 | 28.1
CCOC(=O)CN1C(=O)C(O)(CC(=O)c2ccccn2)c2ccccc21 (stereo not shown) | 14.6
Cc1ccc(C(C)C)c(OCCCNCc2cccnc2)c1.Cl | -37.5
COc1ccc(Cc2noc(CN3CCN(Cc4csc(C)n4)CC3)n2)cc1OC | 18.2
CCN(CC)c1ccc(CN(C)CCc2ccc(OC)c(OC)c2)cc1 | -66.1
Cc1ccc2c(C(=O)CN3CC(C)CC(C)C3)c(C)[nH]c2c1 (stereo not shown) | -51
O=C(CN(Cc1ccco1)C(=O)c1ccc(N2CCCC2=O)cc1)Nc1ccccc1C(F)(F)F | -46.3
N#CC(CO)(Cc1ccc(OC(F)F)cc1)c1nc2ccccc2[nH]1 (stereo not shown) | -52
CCOc1ccc2nc(NCCNC(=O)C3CC3)c(C)cc2c1 | -63.7
Cc1cc2occ(CC(=O)N(C)CC(=O)Nc3ccc(F)cc3)c2cc1C | -9.51
Fc1ccc(-c2[nH]ncc2CN2CCN(c3ccc(F)cc3)CC2)cc1 | -44.5
CC1CCN(CCCn2c(SCC(=O)NC3CCCC3)nc3ccccc3c2=O)CC1 | -77
Cc1ccc(N2N=C(C(=O)O)CCC2=O)cc1Cl | -45.2
CC(C)[C@@H](COc1ccccc1)N1CCN(Cc2ccccc2)CCC1=O | -29.6
CCN(Cc1ccncc1)C(=O)c1cc(COc2ccc(F)cc2Cl)on1 | -44

Structure (SMILES) | hERG current change (%, negative = inhibition) at 10uM [%]
CCCN1Cc2cccc(C(=O)Nc3ccc(CC)cc3)c2C1=O | 8.1
Cc1cccc(NC(=O)CN2CCN(C(=O)c3cncn3-c3ccc(F)cc3)CC2)c1C | -60.9
CCCCN(C(=O)c1ccc2c(c1)S(=O)(=O)N=C1CCCCCN12)c1c(N)n(CCCC)c(=O)[nH]c1=O | 8.23
O=C(O)C1=CC[C@@H](c2ccc(Cl)cc2)N(S(=O)(=O)c2ccc(Cl)cc2)[C@H]1c1cccc(Cl)c1 | 25.9
Cc1ccc(C)c(NC(=O)COC(=O)c2cccc3c2C(=O)c2ccccc2C3=O)c1 | -14.2
O=C(CCCn1c(=O)oc2ccccc21)N1CCN(c2ccccn2)CC1 | -47.6
Cc1c(Br)c([N+](=O)[O-])nn1CC(=O)N1CCCc2ccccc21 | 2.48
CCOc1ccc(OCCCCN2CCCC2)cc1.O=C(O)C(=O)O | -12.2
NC(=O)c1ccccc1OCC(=O)N1CCc2ccccc2C1 | 8.34
O=C(Nc1ccccc1C(=O)O)c1ccccc1 | 8.69
O=C(c1cc(COc2cccc(C(F)(F)F)c2)on1)N1CCC(Oc2cccnc2)CC1 | -64.1
O=c1[nH]c(CN2CCN(C/C=C/c3ccccc3)CC2)nc2ccccc12 | -65.2
COc1cc(CN2CCN(c3cccc(C)c3C)CC2)cc([N+](=O)[O-])c1O | 23.5
O=C(/C=C/c1ccc(Cl)cc1)N1CCOCC1 | 9.65
OC(CNc1nc(-c2cccnc2)nc2ccccc12)c1ccccc1 (stereo not shown) | -36.4
CCOc1ccc(/C=N/NC(=O)CN2CCCCC2)cc1OCC | 11
COc1ccc(NC(=O)[C@@H]2CC=C[C@@H]3CCN(Cc4ccccc4)C(=O)[C@@H]32)cc1 | -8.12
CCn1c(=O)n(CC)c2cc(NC(=O)CSc3ccc([N+](=O)[O-])cn3)ccc21 | -5.04
CCOc1cc(C(=O)NCc2ccc(F)cc2)ccc1OCC(=O)N1CCCCC1 | -37.5
Cc1cc(Cl)ccc1OCC(O)CN1C(C)CCCC1C.Cl (stereo not shown) | -73.2
O=C(Nc1ccccc1)c1ccc(-c2ccc([N+](=O)[O-])cc2)o1 | 4.73
CCc1ccc(OCC(=O)N(C)C)c(Br)c1 | -7.33

Structure (SMILES) | hERG current change (%, negative = inhibition) at 10uM [%]
CCC(C)NC(=O)c1ccc(CSc2nc3ccncc3n2Cc2ccc(F)cc2)cc1 (stereo not shown) | -59
CCc1noc(C)c1C(=O)N1CCCC(C(=O)c2cc(F)ccc2OC)C1 (stereo not shown) | 18.6
Cc1noc(C)c1CSc1nnc(-c2ccccc2)n1Cc1ccco1 | -21.9
Nc1cc(C(=O)N2CCCC2)cc(C(=O)N2CCCC2)c1 | 11.9
Cc1cc(C)c2nc(N(CCCN(C)C)C(=O)c3ccc(S(=O)(=O)N4CC(C)OC(C)C4)cc3)sc2c1.Cl (stereo not shown) | -33.7
Cc1ccc(-n2c(=O)[nH]c3ncccc3c2=O)cc1 | 30.2
N/C(Cc1ccc([N+](=O)[O-])cc1)=N\OC(=O)c1ccco1 | -26.8
CN(C)CCCN1C(=O)CSC1c1ccc([N+](=O)[O-])cc1.Cl (stereo not shown) | -46
O=C(CN1C2CCCC1CC(NC(=O)c1ccccc1)C2)Nc1ccccc1 (stereo not shown) | -50.7
CC(OC(=O)/C=C/c1ccc2ccccc2n1)C(=O)Nc1ccc(S(N)(=O)=O)cc1 (stereo not shown) | 19.1
N#Cc1ccccc1OCC(=O)NCCNC(=O)COc1ccccc1C#N | -10.1
S=C(Nc1ccc(Oc2ccccc2)cc1)N(CCCN1CCOCC1)Cc1ccccn1 | -70
CCCn1cnc2c(=S)nc(N)[nH]c21 | 16.3
CCOC(=O)CC1=NN(c2ccccc2)C(=O)/C1=C\c1ccc(N(C)C)cc1 | 24.6
CCCCn1c(N)c(N(CC(C)C)C(=O)c2cc(C)oc2C)c(=O)[nH]c1=O | 8.94
O=c1[nH]c2cc3c(cc2cc1C(c1nnnn1C1CCCC1)N1CCSCC1)OCCO3 (stereo not shown) | 13.6
N#Cc1nc(-c2ccccc2Cl)oc1NCc1ccco1 | -8.28
CCN(CC)CCN(Cc1cc2cc3c(cc2[nH]c1=O)OCCO3)C(=O)NC1CCCCC1 | -28.7
COc1ccc2c(c1)CC/C(=C/c1cc(OC)c(OC)c(OC)c1)C2=O | -1.54
O=C(CCS(=O)(=O)Cc1ccccc1)N1CCc2ccccc2C1 | -0.206
NC(=S)/N=C/c1c(O)[nH]c(=O)[nH]c1=O | 12.5
COc1ccc(NC(=O)CC2Oc3ccc(C)cc3NC2=O)cc1 (stereo not shown) | 11.3

Structure (SMILES) | hERG current change (%, negative = inhibition) at 10uM [%]
CN(CCCOc1ccccc1F)Cc1ccccc1.O=C(O)C(=O)O | -57.3
COc1ccc(-n2c(-c3ccc(Br)cc3)c[n+]3c2CCc2ccccc2-3)cc1.[Br-] | -85.2
COc1cc2c(cc1OC)C(c1ccccc1)N(C(=O)c1cccc(S(C)(=O)=O)c1)CC2 (stereo not shown) | -24
COC(=O)Nc1ccc2c(c1)N(C(=O)CCN1CCOCC1)c1ccccc1S2.Cl | 2.68
Clc1ccc2oc(-c3ccccn3)nc2c1 | -0.352
COc1cc(C)c(CN2CCC(Oc3ccc(C(=O)N4CCCC4)cc3)CC2)cc1C | -43.1
COc1ccc(CCNc2cc(C)nc3c(-c4ccc(Cl)cc4)c(C)nn23)cc1OC | 15.5
CC(=O)c1ccc(OCc2cc(C(=O)N(C)Cc3nc4c(C)cccc4[nH]3)no2)cc1 | -10.7
O=C(C1CC1)N1CCN(c2ccnc3cc(Cl)ccc23)CC1 | -73.6
Cc1ccccc1S(=O)(=O)Cc1ccc(C(=O)NCCCN2CCN(C)CC2)o1 | -1.6
COc1ccc(C2=NN(C(=O)COC(=O)c3ccc(NC(=O)CC#N)cc3)C(c3ccco3)C2)cc1 (stereo not shown) | 5.24
O=C(NCCCN1CCOCC1)c1cccc(S(=O)(=O)N2CCOCC2)c1 | 8.97
COCn1ccnc1C(O)(c1ccc(OC)cc1)c1ccc(OC)cc1 | 9.69
Cc1nc2ccc(Cl)cc2c(=O)n1-c1cccc(Cl)c1 | 3.78
Cl.NC(=O)C1CCN(C(c2ccccc2F)c2nnnn2Cc2ccco2)CC1 (stereo not shown) | 11.1
COc1cccc(N2CCN(S(=O)(=O)c3cccc4nsnc34)CC2)c1 | -10.6
CCCN1CCN(CCCNC(=O)CCn2nc(-c3ccccc3)ccc2=O)CC1 | -47.4
O=C(CN(Cc1ccccc1)C(=O)CCC(=O)Nc1nccs1)NCc1ccc(F)cc1 | -1.38
COc1ccc2cc3cc(C(=O)N4CCN(c5ccccc5)CC4)oc3nc2c1 | 13.2
